# Experimental data published in the supplement of paper PMC10849652.
# The full data set covers some 7,900 targets. This sample favours those with a hit. About 0.6% of all pairs of compound and target were hits. A number with no mark means an inactive call.
# Experiments:
# Assay in all cases: log2 fold change, soluble protein after heating vs DMSO (PISA); higher = thermal stabilisation; K562 cells, 10 uM, 30 min; active = over 0.2 and 3.5 SD of the protein, either way, in both replicates (recomputed)
# erlotinib = compound: C#Cc1cccc(Nc2ncnc3cc(OCCOC)c(OCCOC)cc23)c1 [erlotinib]
# Method in brief: (§1)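 K562 cells at 2×10^6 cells/mL were treated with 10 μM compound for 30 min. Aliquots were heated for 3 min across 48°C-58°C, pooled, and extracted in PBS with 0.5% NP-40 at 4°C; soluble protein was the supernatant after 21,000xg for 90 min. Soluble protein was quantified by TMTpro 16plex LC-MS/MS with channel sums equalised, and reported as log2 fold change in thermal stability against DMSO controls, with values from duplicates.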
# [1] = compound: C/C(=N\NC(=O)C1=CC(=CC=C1)S(=O)(=O)N2CCOCC2)/C3=C(C=CC(=C3)Cl)O
# Method in brief: as §1
# [2] = compound: C1=CC(=C(C=C1Cl)C2=NC3=NC=CN=C3C(=N2)NC4=CC=NC=C4)F
# Method in brief: as §1
# [3] = compound: C1=CC(=CC=C1C2=NC3=C(N2)C=C(C=C3)C(=O)N)OC4=CC=C(C=C4)Cl
# Method in brief: as §1
# [4] = compound: C1=CC2=C(C=CC(=C2)/C=C\3/C(=O)NC(=NCC4=CC=CS4)S3)N=C1
# Method in brief: as §1
# [5] = compound: C1=CC2=NC=CN=C2C=C1/C=C/3\C(=O)NC(=O)S3
# Method in brief: as §1
# [6] = compound: C1=CC=C(C=C1)C2=NC(=C(N2)C3=CC=NC=C3)C4=CC(=C(C=C4)Cl)O
# Method in brief: as §1
# [7] = compound: C1=CC=C2C(=C1)C3=NNC4=CC=CC(=C43)C2=O
# Method in brief: as §1
# [8] = compound: C1CCN(C1)C(=O)NC2=CC=CC(=C2)NC3=NC=C(C(=N3)NCCC4=CN=CN4)Br
# Method in brief: as §1
# [9] = compound: C1CN(CCC1(CC2=CC=C(C=C2)Cl)N)C3=NC=NC4=C3C=CN4
# Method in brief: as §1
# IRAK-1-4 Inhibitor I = compound: C1COCCN1CCN2C3=CC=CC=C3N=C2NC(=O)C4=CC(=CC=C4)[N+](=O)[O-] [IRAK-1-4 Inhibitor I]
# Method in brief: as §1
# ibrutinib = compound: C=CC(=O)N1CCC[C@@H](n2nc(-c3ccc(Oc4ccccc4)cc3)c3c(N)ncnc32)C1 [ibrutinib]
# Method in brief: as §1
# [10] = compound: CC(=O)c1cnc2ccc(-c3cc(Cl)c(O)c(Cl)c3)nc2c1N[C@H]1CC[C@H](CN(C)C)CC1
# Method in brief: as §1
# ralimetinib = compound: CC(C)(C)Cn1c(N)nc2ccc(-c3[nH]c(C(C)(C)C)nc3-c3ccc(F)cc3)nc21 [ralimetinib]
# Method in brief: as §1
# [11] = compound: CC(C)(O)CC(=O)NCCn1ccc2ncnc(Nc3ccc(Oc4cccc(C(F)(F)F)c4)c(Cl)c3)c21
# Method in brief: as §1
# [12] = compound: CC(C)C1=C2N=C(C=C(N2N=C1)NCC3=CC=CC=C3)NCCCCCCN
# Method in brief: as §1
# [13] = compound: CC(C)C[C@@H](C=O)NC(=O)[C@H](CC(C)C)NC(=O)[C@H](CC(C)C)NC(=O)OCc1ccccc1
# Method in brief: as §1
# pinometostat = compound: CC(C)N(C[C@H]1O[C@@H](n2cnc3c(N)ncnc32)[C@H](O)[C@@H]1O)[C@H]1C[C@@H](CCc2nc3cc(C(C)(C)C)ccc3[nH]2)C1 [pinometostat]
# Method in brief: as §1
# [14] = compound: CC1=C(C(CC(=O)N1)C2=CC=C(C=C2)C(F)(F)F)C(=O)NC3=C(C=C4C(=C3)C=NN4)F
# Method in brief: as §1
# [15] = compound: CC1=C(C2=C(C=C1)C(=O)C3=CC=CC=C3N2CCCN)C
# Method in brief: as §1
# Sequence of UniProt O15305 (O15305 whole entry, looked up): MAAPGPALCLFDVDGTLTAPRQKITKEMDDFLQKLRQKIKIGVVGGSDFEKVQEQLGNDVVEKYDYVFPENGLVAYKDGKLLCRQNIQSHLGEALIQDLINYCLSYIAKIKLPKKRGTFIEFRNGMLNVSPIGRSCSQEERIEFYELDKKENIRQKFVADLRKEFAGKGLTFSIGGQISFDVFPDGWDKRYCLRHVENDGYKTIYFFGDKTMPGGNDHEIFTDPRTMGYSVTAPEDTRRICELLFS
# Sequence of UniProt P06454 (P06454 whole entry, looked up): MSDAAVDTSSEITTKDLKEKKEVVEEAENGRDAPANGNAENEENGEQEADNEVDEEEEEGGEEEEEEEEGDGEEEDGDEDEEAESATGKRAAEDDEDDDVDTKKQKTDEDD
# Sequence of UniProt Q8IV08 (Q8IV08 whole entry, looked up): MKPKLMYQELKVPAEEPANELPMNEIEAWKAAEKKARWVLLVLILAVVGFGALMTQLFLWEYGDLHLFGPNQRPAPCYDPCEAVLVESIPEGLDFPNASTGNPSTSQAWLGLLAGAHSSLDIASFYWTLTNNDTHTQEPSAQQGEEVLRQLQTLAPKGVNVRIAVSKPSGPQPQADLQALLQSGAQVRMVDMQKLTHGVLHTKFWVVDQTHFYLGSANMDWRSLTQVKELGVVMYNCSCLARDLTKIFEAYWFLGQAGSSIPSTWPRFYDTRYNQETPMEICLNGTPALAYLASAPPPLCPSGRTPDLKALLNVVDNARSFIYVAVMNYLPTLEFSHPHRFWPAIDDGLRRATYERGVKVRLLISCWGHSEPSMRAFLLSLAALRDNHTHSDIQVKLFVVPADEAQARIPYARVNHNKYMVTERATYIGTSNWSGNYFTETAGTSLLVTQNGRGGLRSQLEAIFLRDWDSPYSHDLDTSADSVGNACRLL
# Sequence of UniProt O43395 (O43395 whole entry, looked up): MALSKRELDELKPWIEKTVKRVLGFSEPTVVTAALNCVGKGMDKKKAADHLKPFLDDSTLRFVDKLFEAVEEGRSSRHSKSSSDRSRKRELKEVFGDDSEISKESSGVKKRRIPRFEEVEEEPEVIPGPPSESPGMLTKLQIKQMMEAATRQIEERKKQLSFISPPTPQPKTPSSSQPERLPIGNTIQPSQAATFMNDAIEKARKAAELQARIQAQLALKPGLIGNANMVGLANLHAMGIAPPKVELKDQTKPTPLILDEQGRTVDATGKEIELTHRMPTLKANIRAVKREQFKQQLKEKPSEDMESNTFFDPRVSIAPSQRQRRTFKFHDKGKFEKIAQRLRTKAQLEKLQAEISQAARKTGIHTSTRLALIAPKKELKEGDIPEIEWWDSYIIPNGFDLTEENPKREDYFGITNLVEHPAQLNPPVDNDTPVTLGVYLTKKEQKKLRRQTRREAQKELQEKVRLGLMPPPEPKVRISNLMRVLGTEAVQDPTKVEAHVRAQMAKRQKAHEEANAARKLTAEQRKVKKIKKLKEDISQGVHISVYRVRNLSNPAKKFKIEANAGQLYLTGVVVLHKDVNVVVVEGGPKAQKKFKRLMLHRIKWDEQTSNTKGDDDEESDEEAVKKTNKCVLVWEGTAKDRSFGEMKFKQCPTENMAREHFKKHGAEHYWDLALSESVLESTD
# Sequence of UniProt Q13200 (Q13200 whole entry, looked up): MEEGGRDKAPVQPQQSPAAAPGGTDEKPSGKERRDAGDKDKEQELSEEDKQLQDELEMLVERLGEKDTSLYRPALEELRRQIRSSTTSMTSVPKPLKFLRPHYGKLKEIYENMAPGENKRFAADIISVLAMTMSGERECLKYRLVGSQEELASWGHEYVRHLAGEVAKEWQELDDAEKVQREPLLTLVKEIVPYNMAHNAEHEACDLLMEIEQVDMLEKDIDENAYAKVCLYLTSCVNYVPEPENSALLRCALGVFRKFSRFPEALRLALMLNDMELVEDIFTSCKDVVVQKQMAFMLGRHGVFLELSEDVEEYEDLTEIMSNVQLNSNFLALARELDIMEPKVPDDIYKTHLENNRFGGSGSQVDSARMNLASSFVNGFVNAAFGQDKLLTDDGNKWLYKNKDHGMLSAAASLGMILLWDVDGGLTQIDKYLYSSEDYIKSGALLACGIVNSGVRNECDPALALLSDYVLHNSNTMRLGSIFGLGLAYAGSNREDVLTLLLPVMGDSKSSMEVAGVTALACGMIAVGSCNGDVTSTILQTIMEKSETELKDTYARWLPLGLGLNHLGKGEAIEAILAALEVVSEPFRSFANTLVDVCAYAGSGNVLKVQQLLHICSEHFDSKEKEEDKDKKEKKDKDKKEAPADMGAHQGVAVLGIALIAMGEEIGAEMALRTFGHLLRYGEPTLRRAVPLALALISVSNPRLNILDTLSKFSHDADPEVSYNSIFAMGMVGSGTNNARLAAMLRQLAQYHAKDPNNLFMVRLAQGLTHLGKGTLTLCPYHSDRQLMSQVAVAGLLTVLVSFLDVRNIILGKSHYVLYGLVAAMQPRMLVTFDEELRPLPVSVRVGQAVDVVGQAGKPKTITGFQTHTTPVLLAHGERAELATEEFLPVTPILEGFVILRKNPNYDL
# Sequence of UniProt Q05655 (Q05655 whole entry, looked up): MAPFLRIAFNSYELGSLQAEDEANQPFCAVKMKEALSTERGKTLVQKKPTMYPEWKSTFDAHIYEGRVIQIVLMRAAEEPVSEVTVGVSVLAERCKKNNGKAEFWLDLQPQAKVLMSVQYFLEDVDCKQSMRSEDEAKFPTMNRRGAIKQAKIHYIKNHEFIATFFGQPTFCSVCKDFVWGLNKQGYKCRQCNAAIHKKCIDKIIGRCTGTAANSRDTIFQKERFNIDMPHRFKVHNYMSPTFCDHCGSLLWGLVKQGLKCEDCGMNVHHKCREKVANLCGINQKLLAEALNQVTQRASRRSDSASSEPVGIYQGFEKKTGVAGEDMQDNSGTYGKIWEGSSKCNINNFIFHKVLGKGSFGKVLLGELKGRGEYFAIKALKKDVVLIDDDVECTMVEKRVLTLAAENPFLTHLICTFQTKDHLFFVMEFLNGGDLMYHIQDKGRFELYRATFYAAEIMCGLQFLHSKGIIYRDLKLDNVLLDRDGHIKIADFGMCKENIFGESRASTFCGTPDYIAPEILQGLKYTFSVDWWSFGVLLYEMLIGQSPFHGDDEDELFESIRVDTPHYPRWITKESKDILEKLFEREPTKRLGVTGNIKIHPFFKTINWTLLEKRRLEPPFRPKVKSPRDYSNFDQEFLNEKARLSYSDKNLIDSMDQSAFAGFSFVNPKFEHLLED
# Sequence of UniProt Q96A00 (Q96A00 whole entry, looked up): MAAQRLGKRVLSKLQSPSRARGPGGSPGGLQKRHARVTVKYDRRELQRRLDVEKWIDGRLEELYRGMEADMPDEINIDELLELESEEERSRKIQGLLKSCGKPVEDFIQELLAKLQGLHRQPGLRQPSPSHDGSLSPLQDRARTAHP
Target,log2 fold change (erlotinib),log2 fold change [1],log2 fold change [2],log2 fold change [3],log2 fold change [4],log2 fold change [5],log2 fold change [6],log2 fold change [7],log2 fold change [8],log2 fold change [9],log2 fold change (IRAK-1-4 Inhibitor I),log2 fold change (ibrutinib),log2 fold change [10],log2 fold change (ralimetinib),log2 fold change [11],log2 fold change [12],log2 fold change [13],log2 fold change (pinometostat),log2 fold change [14],log2 fold change [15]
PTMA (UniProt P06454),0.06,0.159,0.192,0.005,-0.136,0.006,0.197,0.189,-0.148,0.151,0.034,0.049,0.127,0.251,-0.133,0.085,-0.289,-0.092,0.063,-0.021
PRPF3 (UniProt O43395),0.06,0.144,0.069,-0.02,0.015,0.019,0.057,0,-0.07,0.053,-0.018,-0.038,-0.179,-0.008,-0.055,-0.205,-0.001,0,0,-0.2
PMM2 (UniProt O15305),0.03,-0.034,0.008,-0.02,0.023,0.003,-0.014,-0.019,-0.004,0.05,0.025,-0.025,0.012,-0.1,0.009,0.089,-0.032,-0.029,0.012,-0.015
PSMD2 (UniProt Q13200),-0.095,-0.095,-0.042,-0.001,-0.043,-0.024,0.007,0.016,0.005,-0.021,-0.08,-0.035,0.039,0.018,0.021,0.039,-0.296 (active),0.019,0.04,-0.036
PPP1R14A (UniProt Q96A00),0.047,0.004,0.004,0.063,-0.036,-0.001,0.341 (active),0.004,0.016,0.015,0.041,-0.01,0.036,0.218,-0.009,0.126,-0.122,-0.065,0.01,-0.073
PLD3 (UniProt Q8IV08),-0.012,0.029,0.054,0.023,0.04,0.024,-0.061,0.006,0.001,0.048,0.022,-0.031,-0.042,-0.039,-0.022,-0.079,0.05,-0.005,0.003,-0.023
PRKCD (UniProt Q05655),-0.01,0.004,0.028,0.065,0.016,0.044,-0.006,-0.008,0.009,-0.001,0.043,-0.027,-0.685 (active),-0.041,-0.013,-0.004,0.022,0.017,-0.024,0
POLR2I (UniProt P36954),-0.058,-0.107,0.108,0.068,-0.073,-0.117,0.079,-0.043,-0.092,0,0.045,0.136,0.425 (active),-0.079,0.035,0.389,0.03,-0.024,0,0.324
